Experimental data as given in PubChem BioAssay (NCATS).
Inconclusive results are not listed. The source made the active and inactive calls. Calls come from the whole dose curve; as a rule, active = well fitted curve in the direction sought with a large enough effect; inconclusive = small, poorly fitted or top-dose-only effect, or another doubt; inactive = no such curve, though single readings can be large; an effect the other way counts as inactive or inconclusive. Where a SMILES comes first, the peptide text is derived from it. Bridges are numbered along the chain shown (N, C = ends). [ ]: non-standard residue; d: D form. The star is where a group is joined. X1 = CCC(C)C(N)C1=NC(C(=O)*)CS1; PhLac = O=C(O)[CH](O)Cc1ccccc1; NMeV = CN[CH](C(=O)O)C(C)C; dOrn = NCCC[C@@H](N)C(=O)O

Experiments:
[1] = target: Phospholipid hydroperoxide glutathione peroxidase GPX4 (Homo sapiens) (UniProt P36969); test: Primary qHTS Assay for Inhibitors of Recombinant Selenoprotein Glutathione Peroxidase 4 (GPX4) (AID 1845192); conditions: recombinant GPX4, GR-coupled NADPH fluorescence, 15 min; series mostly up to 50 µM; note: nearly all actives have a fitted effect of over 65% in size; for activity change, negative = inhibition: % is set by controls: 0 for no effect and ±100 for the full control effect
Sequence of Phospholipid hydroperoxide glutathione peroxidase GPX4 (Homo sapiens) (P36969 whole entry, looked up): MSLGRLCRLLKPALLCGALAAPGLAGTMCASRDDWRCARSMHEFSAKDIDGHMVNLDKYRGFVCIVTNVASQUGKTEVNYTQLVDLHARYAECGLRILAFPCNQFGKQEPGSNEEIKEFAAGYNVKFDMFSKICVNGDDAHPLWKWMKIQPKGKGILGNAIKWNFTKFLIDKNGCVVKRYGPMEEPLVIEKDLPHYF
Summary of the method: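 Steps: GPX4 plus compound, 30 min RT; add GR/GSH/NADPH master mix; start with cumene hydroperoxide; read 340/450 nm fluorescence at 0 and 15 min. Finals were 200 nM GPX4, 1 mM GSH, 0.5 mM CHP, 0.5 mM NADPH, 100 nM GR.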

[2] = target: Luciferin 4-monooxygenase (Photinus pyralis) (UniProt P08659); test: Primary firefly luciferase (FLuc) qHTS assay for identification of artifact compounds. (AID 1845220); conditions: purified firefly luciferase, luminescence, 5 min; series mostly up to 54.1 µM; note: nearly all actives have a fitted effect of over 60% in size;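 for activity change, negative = inhibition: plate controls were DMSO vehicle for no effect and no enzyme for full effect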
Summary of the method: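 D-luciferin and ATP (10 uM each, final) in Tris acetate buffer pH 7.6 were incubated with compounds for 15 min at room temperature. The reaction was started with 10 nM Photinus pyralis luciferase and luminescence read after 5 min. Percent inhibition was fitted to a 4-parameter Hill equation.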

[3] = Primary fluorescence-based thiol-reactive (MSTI) qHTS assay for identification of artifact compounds. (AID 1845221); conditions: MSTI thiol-reactivity probe, 1 h; series mostly up to 53.8 µM; note: nearly all actives have a fitted effect of over 65% in size; note: potency is the fitted concentration of half-maximal effect;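 for activity change, negative = thiol reactive: thiol-reactive compounds lower the probe fluorescence signal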
Summary of the method: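 In PBS pH 7.4 with 2% DMSO, each compound met 4 uM MSTI for one hour at ambient temperature, shielded from light, before fluorescence detection.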

[4] = tested on: Nanoluciferase (engineered Oplophorus gracilirostris luciferase); test: Primary Nanoluciferase (NLuc) qHTS assay for identification of artifact compounds. (AID 1845222); conditions: NLuc-conditioned medium, Nano-Glo luminescence, 5 min; series mostly up to 54.1 µM;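 note: 0% = DMSO and -100% = no enzyme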
Summary of the method: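 Diluted conditioned medium from NLuc-expressing S16 cells treated with compounds for 15 min at room temperature, then Nano-Glo substrate added; luminescence read after 5 min. Percent inhibition versus no-enzyme and DMSO controls fitted to 4-parameter Hill equation.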

[5] = Primary redox qHTS assay for identification of artifact compounds. (AID 1845223); conditions: Amplex Red/HRP redox cycling with DTT, fluorescence; series mostly up to 53.8 µM;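 note: 0% = DMSO and 100% = reference compound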
Summary of the method: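 Redox-cycling detection via DTT (250 uM final) oxidation coupled to Amplex Red (25 uM)/HRP (250 mU/mL) in HBSS. 15 min preincubation plus 30 min after DTT, room temperature. Ex/Em 525/598 nm; 4-parameter Hill fit against DMSO and 10 uM DA3003.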

CCC(CCO[C@@H]1O[C@H](CO[C@H]2OC[C@](O)(CO)[C@H]2O)[C@@H](O)[C@H](O)[C@H]1O)C(C)(C)O (stereo not given in full)
inactive: Potency [1] | Potency [2] | Potency [3] | Potency [4] | Potency [5]

COc1cc2c(cc1OC)CN(C(=O)[C@@H](NCc1ccncc1)C(C)(C)C)CC2
inactive: Potency [1] | Potency [2] | Potency [3] | Potency [4] | Potency [5]

COc1cc(/C=C/C(=O)OC(C)(C)C(OC2OC(CO)C(O)C(O)C2O)C(=O)OCc2ccc(OC3OC(CO)C(O)C(O)C3O)cc2)ccc1O (stereo not given)
inactive: Potency [1] | Potency [2] | Potency [3] | Potency [4] | Potency [5]

CC(=O)OCC(=O)O[C@@H]1[C@H]2[C@@H](OC(=O)c3ccccc3)[C@@H](C)C[C@]2(O)[C@H](OC(C)=O)C2(C)[C@H]3CC(C)(C)C(=O)[C@@H]3CC1(OC(C)=O)[C@@H]2OC(C)=O (stereo not given in full)
inactive: Potency [1] | Potency [2] | Potency [3] | Potency [4] | Potency [5]

CC(C)C(C(=O)N1CCCC1C(=O)O)N(C)C(=O)C(O)Cc1ccccc1 (stereo not given) (H-[PhLac]-[NMeV]-Pro-OH; configuration not given here)
inactive: Potency [1] | Potency [2] | Potency [3] | Potency [4] | Potency [5]

O=C(/C=C/c1ccc(O)cc1)OCC1=CC2OC(=O)C3=CO[C@@H](O[C@@H]4O[C@H](CO)[C@@H](O)[C@H](O)[C@H]4O)[C@H]1[C@@H]32 (stereo not given in full)
inactive: Potency [1] | Potency [2] | Potency [3] | Potency [4] | Potency [5]

C=CC(C)(O)CC/C=C(\C)C(=O)OCC1OC(OC2CCC3(C)C(CCC4(C)C3CC=C3C5CC(C)(C)C(O)CC5(C(=O)O)CCC34C)C2(C)C)C(O)C(OC2OC(CO)C(O)C(OC3OC(CO)C(O)C(OC4OC(COC5OC(CO)C(O)C(O)C5O)C(O)C(O)C4O)C3O)C2O)C1O (stereo not given)
inactive: outcome [1] inactive [at 9.73 µM] | outcome [2] inactive [at 11.6 µM] | activity change, negative = thiol reactive [3] 67.6% [at 11.5 µM] | activity, negative = inhibition [4] 4.87% [at 11.6 µM] | redox activity (% of DA3003) [5] 18.5% [at 11.5 µM]

Cc1nc2c(-c3cnc(N)nc3)nc(N3CCOCC3)nc2n1C(C)C
inactive: Potency [1] | Potency [2] | Potency [3] | Potency [4] | Potency [5]

CC1(C)CCC(C)(C)c2cc3c(cc21)Sc1ccccc1N=C3c1ccc(C(=O)O)cc1
inactive: Potency [1] | Potency [2] | Potency [3] | Potency [4] | Potency [5]

CC1(C(=O)O)CCCC2(C)C1CCC13CC(CCC21)C1(CO)OC31 (stereo not given)
inactive: Potency [1] | Potency [2] | Potency [3] | Potency [4] | Potency [5]

O=c1ccn(C2OC(CO)C(O)C2O)c(=O)[nH]1 (stereo not given)
inactive: Potency [1] | Potency [2] | Potency [3] | Potency [4] | Potency [5]

Cc1c(CN(C)C(=O)/C=C/c2cnc3c(c2)CCC(=O)N3)oc2ccccc12
inactive: Potency [1] | Potency [2] | Potency [3] | Potency [4] | Potency [5]

CC1(C)CC[C@]2(C(=O)O)CC[C@]3(C)C(=CCC4[C@@]5(C)C[C@@H](O)[C@H](O)C(C)(C)C5CC[C@]43C)[C@@H]2[C@@H]1O (stereo not given in full)
inactive: Potency [1] | Potency [2] | Potency [3] | Potency [4] | Potency [5]

O=C(NN1CCCCC1)c1nn(-c2ccc(Cl)cc2Cl)c(-c2ccc(C#Cc3ccc(C(F)(F)F)cc3)s2)c1CNS(=O)(=O)N1CCCC1
inactive: Potency [1] | Potency [2] | Potency [3] | Potency [4] | Potency [5]

C=C[C@H]1[C@H](O[C@@H]2O[C@H](CO)[C@@H](O)[C@H](O)[C@H]2O)OC=C2C(=O)OCC[C@]21O
active: Potency [3] 11.7 µM
inactive: Potency [1] | Potency [2] | Potency [4] | Potency [5]

C=C(C)[C@H]1C[C@@H](O)C(=C)CC[C@@H](O)C(=C)[C@@H](O)C1
inactive: Potency [1] | Potency [2] | Potency [4] | Potency [5]
active: Potency [3] 11.9 µM

C=CC(C)(C)C12CC3C(=O)NC(Cc4cnc[nH]4)C(=O)N3C1Nc1ccccc12 (stereo not given)
inactive: Potency [1] | Potency [2] | Potency [3] | Potency [4] | Potency [5]

Cc1cc(N2CCCCC2)nc2ccccc12
inactive: Potency [1] | Potency [2] | Potency [3] | Potency [4] | Potency [5]

C/C=C(\C)C(=O)O[C@@H](C)[C@H]1CC[C@]2(O)C3CCC4C[C@@H](OC5CC(OC)C(OC6CC(OC)C(OC7CC(OC)C(OC8OC(C)C(OC9OC(CO)C(O)C(O)C9O)C(OC)C8O)C(C)O7)C(C)O6)C(C)O5)CC[C@]4(C)C3[C@H](O)[C@@H](O)[C@]12C (stereo not given in full)
inactive: activity change, negative = inhibition [1] -0.387% [at 9.73 µM] | outcome [2] inactive [at 11.6 µM] | activity change, negative = thiol reactive [3] 94.5% [at 11.5 µM] | activity, negative = inhibition [4] 0.355% [at 11.6 µM] | redox activity (% of DA3003) [5] 14% [at 11.5 µM]

CC1(C)O[C@@]2(C)CC[C@@H]1C[C@@H]2OC1OC(CO)C(O)C(O)C1O (stereo not given in full)
inactive: Potency [1] | Potency [2] | Potency [4] | Potency [5]
active: Potency [3] 7.36 µM

COC(=O)C1=CO[C@@H](O[C@@H]2O[C@H](CO[C@@H]3O[C@H](COC(=O)/C=C/c4ccc(O)cc4)[C@@H](O)[C@H](O)[C@H]3O)[C@@H](O)[C@H](O)[C@H]2O)[C@@H]2C(CO)=CC[C@H]12
inactive: Potency [1] | Potency [2] | Potency [3] | Potency [4] | Potency [5]

C=CC1(C)C=C2C(=O)CC3C(C)(C)CCCC3(C(=O)O)C2(O)CC1 (stereo not given)
inactive: Potency [1] | Potency [2] | Potency [3] | Potency [4] | Potency [5]

C=CC1(C)CC2=CCC3C(C)(C(=O)O)CCCC3(C)C2CC1OC(C)=O (stereo not given)
inactive: Potency [1] | Potency [2] | Potency [3] | Potency [4] | Potency [5]

CC1(O)CCC2C(C(=O)O)=COC(OC3OC(CO)C(O)C(O)C3OC(=O)/C=C/c3ccc(O)cc3)C21 (stereo not given)
inactive: Potency [1] | Potency [2] | Potency [4] | Potency [5]
active: Potency [3] 3.27 µM

NC(=O)[C@H]1CCCCc2c1[nH]c1ccc(Cl)cc21
inactive: Potency [1] | Potency [2] | Potency [3] | Potency [4] | Potency [5]

CCC(C)C(N)C1=NC(C(=O)N[C@@H](CC(C)C)C(=O)N[C@H](CCC(=O)O)C(=O)N[C@H](C(=O)N[C@H]2CCCCNC(=O)[C@H](CC(N)=O)NC(=O)[C@@H](CC(=O)O)NC(=O)[C@H](Cc3cnc[nH]3)NC(=O)[C@@H](Cc3ccccc3)NC(=O)[C@H]([C@@H](C)CC)NC(=O)[C@@H](CCCN)NC2=O)[C@@H](C)CC)CS1 (stereo not given in full) (X1-L[dE]IK[dOrn]I[dF]H[dD]N; lactam 4-C)
inactive: Potency [1] | Potency [2] | Potency [3] | Potency [4] | Potency [5]
